Assay results reported in the OligoGym collection.

Target: FPGS
Experiment: pooled miR-30 sensor sort-seq; sequence = guide strand
Conditions: shRNA
Also: reference of the scale not given here.

Q: Which sensor-assay potency score (higher = more potent) does the source give for TCCTTGGTCTCCTCCAGCCGGT here?
A: -1.92

Q: With TCTTCGTCCAGGTGGTTCCAGT as the sequence, how does the sensor-assay potency score (higher = more potent) read?
A: -0.895

Q: TATAGAGGACATGAGATCTGCT was tested. Which sensor-assay potency score (higher = more potent) did it give?
A: 0.932

Q: ATTGATGCGGATCCGCTCCCGA was tested. Which sensor-assay potency score (higher = more potent) did it give?
A: -1.01

Q: TGAAGTTCTGTTGGTCTGCGTT was tested. Which sensor-assay potency score (higher = more potent) did it give?
A: -0.752

Q: How did the sensor-assay potency score (higher = more potent) turn out when TCACTGTGAAGTTCTGTTGGTC was run?
A: 0.188

Q: Which sensor-assay potency score (higher = more potent) does the source give for TTGGTGAAGAGCTCAGGACTGA here?
A: -0.348

Q: With TCGGAGGATACATTCCGTGAAG as the sequence, how does the sensor-assay potency score (higher = more potent) read?
A: -1.5

Q: Which sensor-assay potency score (higher = more potent) does the source give for TGAAGAGCAAGACTCGAACCTC here?
A: -0.155

Q: ATACATTCCGTGAAGGCACAGG was tested. Which sensor-assay potency score (higher = more potent) did it give?
A: 0.476

Q: How did the sensor-assay potency score (higher = more potent) turn out when TAGCATTGAAGAGCAAGACTCG was run?
A: -0.404

Q: For TGCCTGTGGATGACACCTCTGT, which sensor-assay potency score (higher = more potent) is on record?
A: -0.547

Q: TTCCGTGAAGGCACAGGTGGAG was tested. Which sensor-assay potency score (higher = more potent) did it give?
A: 0.0376

Q: TGTCTGAGGGTCACCCCGCTGG was tested. Which sensor-assay potency score (higher = more potent) did it give?
A: -0.513

Q: For TTCTGTTGGTCTGCGTTGCCTG, which sensor-assay potency score (higher = more potent) is on record?
A: -0.416

Q: TTGCCTGTGGATGACACCTCTG was tested. Which sensor-assay potency score (higher = more potent) did it give?
A: -0.989

Q: With TCTGTTGGTCTGCGTTGCCTGT as the sequence, how does the sensor-assay potency score (higher = more potent) read?
A: -0.767

Q: Which sensor-assay potency score (higher = more potent) does the source give for TTCCTGATGATGTTGGTGCAGT here?
A: -0.727

Q: How did the sensor-assay potency score (higher = more potent) turn out when TAGAGGACATGAGATCTGCTGG was run?
A: -0.333

Q: With TTCAGGTTGGAGCACAGTGAAG as the sequence, how does the sensor-assay potency score (higher = more potent) read?
A: -1.98

Q: TTGATGCGGATCCGCTCCCGAA was tested. Which sensor-assay potency score (higher = more potent) did it give?
A: -1.62

Q: With TTGGTCTGCGTTGCCTGTGGAT as the sequence, how does the sensor-assay potency score (higher = more potent) read?
A: -1.06

Q: For TTCACCTGCTCCAGGTAGCCGG, which sensor-assay potency score (higher = more potent) is on record?
A: -1.54

Target: FPGT-TNNI3K
Experiment: as above
Conditions: shRNA

Q: Which sensor-assay potency score (higher = more potent) does the source give for TAACATATGATTCACTGACTTT here?
A: -0.697

Q: For TTACATTTACATCAGCACCAAA, which sensor-assay potency score (higher = more potent) is on record?
A: -1.01

Q: For TATCTTGAGCATTCACATCTGC, which sensor-assay potency score (higher = more potent) is on record?
A: 0.666

Q: Which sensor-assay potency score (higher = more potent) does the source give for TTCTTTTTCCTTGATCTGCAGG here?
A: -0.729

Q: For TTTTATTTCTGCATCGTCCTTT, which sensor-assay potency score (higher = more potent) is on record?
A: 0.923

Q: With TTAATTTAGACTGCAAATCAAG as the sequence, how does the sensor-assay potency score (higher = more potent) read?
A: -1.11

Q: TTTGACTAGGTCAATGCTCTTG was tested. Which sensor-assay potency score (higher = more potent) did it give?
A: -0.0852

Q: Which sensor-assay potency score (higher = more potent) does the source give for TTGACTAGGTCAATGCTCTTGC here?
A: 0.745

Q: With TTGAGCATTCACATCTGCTTTG as the sequence, how does the sensor-assay potency score (higher = more potent) read?
A: -0.576

Q: How did the sensor-assay potency score (higher = more potent) turn out when TTTATTTCTGCATCGTCCTTTA was run?
A: -0.351

Target: FRMD4B
Experiment: as above
Conditions: shRNA

Q: TAAACTGCCATTACTTGCCATG was tested. Which sensor-assay potency score (higher = more potent) did it give?
A: -1.04

Q: How did the sensor-assay potency score (higher = more potent) turn out when TTGAAACTGAAATCCTTCGTGG was run?
A: 0.853

Q: Which sensor-assay potency score (higher = more potent) does the source give for TTTGCTTTGCTTCCGGTCCAAG here?
A: -1.02

Q: With TAGAAGTTTGGGCTGAACCAGC as the sequence, how does the sensor-assay potency score (higher = more potent) read?
A: -0.701

Q: With TTGAAGTAGAAACATTCTGTTT as the sequence, how does the sensor-assay potency score (higher = more potent) read?
A: -1.02

Q: Which sensor-assay potency score (higher = more potent) does the source give for TTGTCATCTAATTTGAACGCAG here?
A: -0.725

Q: How did the sensor-assay potency score (higher = more potent) turn out when TTTCTTTGCAGCTTCCACCAGC was run?
A: -0.481
